The values below come from PubChem BioAssay (NCATS).

The subject of assay [1] is CP260. Nature of the assay: qHTS profiling for inhibitors of Plasmodium falciparum proliferation (AID 504749). Further: nearly all actives have a fitted effect of over 60% in size. Further: potency means the concentration at half of the fitted maximal effect. To be noted: P. falciparum in erythrocytes, SYBR Green DNA, 72 h; series mostly up to 28.7 µM. A digest of the protocol: (§1)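 Parasite proliferation within erythrocytes, 72 h exposure. Endpoint: SYBR Green I fluorescence after overnight lysis at room temperature. Controls: 0.29 uM artemisinin, DMSO.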
(In qHTS, concentration-response curves come from the screen itself.)

For assay [2], the system named is CP297. The description is as above. To be noted: P. falciparum in erythrocytes, SYBR Green DNA, 72 h; series mostly up to 28.7 µM. Summed up:
as §1

Assay [3] concerns ICS. Described as above. To be noted: P. falciparum in erythrocytes, SYBR Green DNA, 72 h; series mostly up to 28.7 µM. Summed up: as §1
The subject of assay [4] is JCK. Described as above. To be noted: P. falciparum in erythrocytes, SYBR Green DNA, 72 h; series mostly up to 28.7 µM. Summed up:
as §1

Assay [5] in a line: S16 Schwann cell PMP22 intronic element firefly luciferase assay (AID 624032). Further: nearly all actives have a fitted effect of over 30% in size. To be noted: S16 rat Schwann cells, PMP22 element FLuc, 24 h; series mostly up to 57.5 µM. A digest of the protocol: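 Rat S16 Schwann cells stably carrying a PMP22 intronic element-driven Fluc reporter were seeded overnight, then exposed to compounds for 24 h at 37 °C. Luminescence was normalized to PTC124 (positive control) and DMSO (0% activity).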

The subject of assay [6] is CP194. Nature of the assay: qHTS profiling for inhibitors of Plasmodium falciparum proliferation (AID 504749). Further: nearly all actives have a fitted effect of over 60% in size. Further: potency means the concentration at half of the fitted maximal effect. To be noted: P. falciparum in erythrocytes, SYBR Green DNA, 72 h; series mostly up to 28.7 µM. Summed up: as §1
In assay [7] the test system is CP315. The description is as above. To be noted: P. falciparum in erythrocytes, SYBR Green DNA, 72 h; series mostly up to 28.7 µM. A digest of the protocol: as §1
Assay [8] relates to PC15. The assay is described as above. To be noted: P. falciparum in erythrocytes, SYBR Green DNA, 72 h; series mostly up to 28.7 µM. Summed up:
as §1

In assay [9] the test system is PC26. The assay is described as above. To be noted: P. falciparum in erythrocytes, SYBR Green DNA, 72 h; series mostly up to 28.7 µM. A digest of the protocol:
as §1

Assay [10] relates to W2. Described as above. To be noted: P. falciparum in erythrocytes, SYBR Green DNA, 72 h; series mostly up to 28.7 µM. A digest of the protocol:
as §1

Assay [11] can be described thus: qHTS Assay for Identification of Small Molecule Antagonists for Thrombopoietin (TPO) Signaling Pathway (AID 918). Further: potency means the concentration at half of the fitted maximal effect; nearly all actives have a fitted effect of over 60% in size. To be noted: TPO-dependent cell signaling reporter, antagonist mode. A digest of the protocol:
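Murine Ba/F3 cells expressing human TPO receptor and a Glycoprotein IIb promoter-luciferase reporter, IL-3-starved overnight, treated with compound plus TPO at EC50 (26 pM final). After 24 h at 37 C, luminescence read to detect inhibitors.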

In assay [12] the target is DNA dC->dU-editing enzyme APOBEC-3G (Homo sapiens) (UniProt Q9HC16). Nature of the assay: qHTS for inhibitors of Vif-A3G interactions: Validation (AID 588379). To be noted: Vif-A3G protein interaction assay; series mostly up to 46.1 µM. Summed up: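 HeLa cells stably expressing Vif and A3G-eYFP, 700 cells/well, incubated overnight at 37 deg C, then exposed to compound overnight at 37 deg C. Inhibition of Vif-mediated degradation read as increased yellow fluorescence (Ex 488/Em 500-530) by laser-scanning cytometry.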

Records with an inconclusive call do not appear. Activity calls are given as the source filed them. The call rests on the fitted dose curve; in most records, active means well fitted curve in the direction sought with a large enough effect; inconclusive means small, poorly fitted or top-dose-only effect, or another doubt; inactive means no such curve, though single readings can be large; an effect the other way counts as inactive or inconclusive.

Sequence of DNA dC->dU-editing enzyme APOBEC-3G (Homo sapiens) (Q9HC16 whole entry, looked up): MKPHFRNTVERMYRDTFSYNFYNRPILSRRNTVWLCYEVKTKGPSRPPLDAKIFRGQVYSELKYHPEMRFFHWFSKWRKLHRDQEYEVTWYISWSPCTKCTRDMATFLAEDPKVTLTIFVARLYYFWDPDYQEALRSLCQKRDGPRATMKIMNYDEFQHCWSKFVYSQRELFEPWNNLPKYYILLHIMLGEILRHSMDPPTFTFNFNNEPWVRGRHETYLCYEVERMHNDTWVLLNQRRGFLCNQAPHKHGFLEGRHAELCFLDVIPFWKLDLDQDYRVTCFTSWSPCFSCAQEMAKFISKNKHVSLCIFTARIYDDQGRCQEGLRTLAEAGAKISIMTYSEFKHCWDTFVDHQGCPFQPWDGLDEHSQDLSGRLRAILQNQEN

`C[C@@H]1O[C@@H](O[C@H]2C[C@@H](O)[C@@]3(CO)[C@H]4[C@H](O)C[C@]5(C)[C@@H](C6=CC(=O)OC6)CC[C@]5(O)[C@H]4CC[C@@]3(O)C2)[C@@H](O)[C@H](O)[C@H]1O`: the Potency entry in assay [1], in [2] and in assay [3] was “inactive” throughout. For the same compound, in assay [4], the call was inactive.

On to `C[C@@H](Cc1ccc(O)cc1)NC[C@@H](O)c1cc(O)cc(O)c1`, for which the compound was classed as inactive in assay [5] and in [4]. The Potency result in [6], in assay [1], in assay [2], in [7], in assay [3] and in assay [8] was “inactive” each time. For the same compound, the Potency result in assay [9] and in assay [10] was “inactive” throughout.

Take `C=C[C@@H]1CN2CC[C@H]1C[C@H]2[C@H](O)c1ccnc2ccccc12`: in assay [5], the call was inactive. In addition, the Potency in assay [6] is 849 nM (active); in assay [1] it was 794 nM (active); in assay [2], 757 nM (active); in assay [7], 1200 nM (active); in assay [3] it was 224 nM (active); in assay [8], 224 nM (active). Moreover, the Potency is 426 nM (active) in [9] and 338 nM (active) in [10].

Turning to `CCn1cnc2c(Nc3cccc(Cl)c3)nc(N[C@@H]3CCCC[C@H]3N)nc21`, the Potency in assay [11] was 2510 nM (active).

Take `O=C1C[C@@H]2OCC=C3CN4CC[C@]56c7ccccc7N1[C@@H]5[C@@H]2[C@H]3C[C@H]46` (tested in a mixture with another compound): the result in [5] was inactive. Moreover, the Potency result in assay [8] and in assay [9] was “inactive” in each case. The Potency in assay [10] was 6750 nM (active).

As for `CC(=O)c1c(O)c(C)c(O)c(Cc2c(O)c3c(c(C(=O)/C=C\c4ccccc4)c2O)OC(C)(C)C=C3)c1O`, in assay [11], the Potency is 2510 nM (active). Also, the outcome in assay [12] was inactive.
